{"source": "PubChem BioAssay AID492947", "about": "(National Center for Advancing Translational Sciences (NCATS), 2010)", "note": "Among all 330,000 compounds or so, about 80 (0.02%) were called active. The list comes from a sample in which actives are over-represented; it also holds similar structures and randomly drawn compounds. Unmarked numbers belong to inactive results. Calls follow the shape of the dose curve; as a rule, active = well fitted activation curve with a large enough effect; inconclusive = small, poorly fitted or top-dose-only effect; inactive = flat fitted curve, though single readings scatter. Potency is read from the fitted curve at half-maximal effect."}
{"biological_target": "Beta-2 adrenergic receptor (Homo sapiens) (UniProt P07550)", "sequence (P07550 whole entry, looked up)": "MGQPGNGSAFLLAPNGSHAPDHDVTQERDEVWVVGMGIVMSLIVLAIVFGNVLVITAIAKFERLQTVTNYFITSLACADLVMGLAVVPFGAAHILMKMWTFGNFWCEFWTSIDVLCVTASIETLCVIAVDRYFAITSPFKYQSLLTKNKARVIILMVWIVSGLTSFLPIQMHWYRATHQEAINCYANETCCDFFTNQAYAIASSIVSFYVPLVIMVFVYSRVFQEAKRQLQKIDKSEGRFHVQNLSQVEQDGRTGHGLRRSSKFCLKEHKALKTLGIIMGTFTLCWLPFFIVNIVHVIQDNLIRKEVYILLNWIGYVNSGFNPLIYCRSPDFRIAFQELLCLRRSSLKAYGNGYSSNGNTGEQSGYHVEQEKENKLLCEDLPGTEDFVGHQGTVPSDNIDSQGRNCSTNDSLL", "assay": "qHTS assay of beta-arrestin-biased ligands of beta2-adrenergic receptor; also: nearly all actives have a fitted effect of over 65% in size;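 as to activation: 0% = DMSO controls and full agonism = EC100 isoproterenol or metaproterenol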", "conditions": "beta-arrestin recruitment to beta2AR, cell-based reporter; series mostly up to 46.1 µM; activation: at the top concentration", "from_the_text": "NIH Molecular Libraries Probe Production Network [MLPCN]\nNIH Chemical Genomics Center [NCGC]\nPI: Bryan Roth and Bob Lefkowitz\nThe concept of biased agonism is an emerging concept of molecular pharmacology which proposes that seven transmembrane receptors (7TMRs) or G protein-coupled receptors (GPCRs), exist in multiple signaling conformations and complexes and that ligands (either agonists or antagonists) can induce signaling biased responses for distinct signal transduction cascades.\nFurthermore, accumulating evidence over the last decade has drawn attention to a novel function of beta-arrestins as signal transducers that scaffold various signaling molecules upon activation of 7TMRs. […] This beta-arrestin-biased signaling presumably leads to distinct physiological outcomes from those by G protein activation.\nAdditionally, the active receptor conformations which […] on this beta-arrestin signaling are likely different from those activating G protein signaling\nThe goal of this screening project will be to discover and optimize novel beta-arrestin-biased ligands for beta2-AR signaling. A luminescent cell-based assay for beta2-AR-mediated agonism, known as the Tango assay, has been validated in which ligand binding of a recombinant beta2-AR and subsequent recruitment of a recombinant beta-arrestin lead to the release of the transcriptional activator tTA, which upregulates transcription of a tTA-responsive luciferase gene. […] Compounds were screened as a concentration-titration series that ranged from 46 microM to 0.6 nM.\nNCGC Assay Protocol Summary:\nTango cells were dispensed into white, solid, tissue-culture-treated 1536-well plates at 1500 cells/well in DMEM, containing 1% fetal bovine serum (FBS). Then, 23 nL of compounds or DMSO were delivered to each well using a pin tool. Plates were incubated at 37 degrees C, 5% CO2 for 18 hr. Then 2.5 uL luminescent substrate mix (in-house prepared: 150 mM Tris-Cl, pH 7.6, 3 mM MgCl2, 1% Triton X-100, 5 mM DTT, 0.5 mM CoA, 0.15 mM ATP, 0.44 mM D-luciferin, final concentrations) was added to each well. Plates were then incubated for 15 minutes at room temperature, and subsequently measured on a ViewLux plate reader for luminescent signal using a clear filter with a 10 second exposure and 2x binning. The %Activity was determined from the corrected luminescence values.\nConcentration-response curves were fitted to the signals arising from the resulting luminescence. The concentration-effect curves were then classified based on curve quality (r2), response magnitude and degree of measured activity, and compounds were subsequently categorized based on their curve class.\nKeywords: biased agonism, beta2-AR, beta-arrestin, GPCR, 7TMR, Tango, luminescence, MLSMR, MLPCN, NIH Roadmap, qHTS, NCGC", "units": {"activation": "%"}}
{"smiles": "COc1ccccc1OCCn1c(SCC(N)=O)nc2ccccc21", "activation": -0.935}
{"smiles": "C[C@H]1COC(=O)[C@H](CC(=O)OC(C)(C)C)C/C=C\\C[C@@H](CC(=O)N[C@H](CO)Cc2ccccc2)C(=O)N1", "activation": -0.195}
{"smiles": "O=C(Nc1cc(-c2nn(CC(=O)N3CCCCC3)c(=O)c3ccccc23)ccc1N1CCOCC1)c1ccc(Cl)cc1", "activation": -0.799}
{"smiles": "Cc1ccccc1N1CCN(C2CCCN(C(=O)c3cn4c(C)cccc4n3)C2)CC1", "note": "(configuration not stated)", "activation": 0.177}
{"smiles": "Cc1nn(-c2ccccc2)c(NC(=O)c2cccs2)c(-c2ccc(Cl)cc2)c1=O", "activation": -0.018}
{"smiles": "Cc1ccc(NC(=O)CS(=O)CC(=O)N(c2ccccc2)C(C)C(=O)NC2CCCC2)cc1", "note": "(configuration not stated)", "activation": -0.262}
{"smiles": "Cc1ccccc1C1=NC(C(F)(F)F)(C(F)(F)F)c2c(n(-c3ccc(F)cc3)c(=O)[nH]c2=O)N1", "activation": 2.31}
{"smiles": "CCOC(=O)N1CCN(S(=O)(=O)N2CCCC(C(=O)NCCCN3CCC(C)CC3)C2)CC1", "note": "(configuration not stated)", "activation": 0.177}
{"smiles": "Cc1cc(S(=O)(=O)c2cc3ccc(O)c(C)c3oc2=O)ccc1F", "activation": 0.271}
{"smiles": "COC(=O)[C@H](CC(C)C)NC(=O)N1CCCCC1C", "note": "(some centres not stated)", "activation": -0.413}
{"smiles": "CCSc1nc2c(c(=O)[nH]1)C(c1cccnc1)C(C(=O)OC(C)C)=C(C)N2", "note": "(configuration not stated)", "activation": 2.44}
{"smiles": "CN(c1cccc(NC(=O)c2ccc(CN3CCc4ccccc4C3)cc2)c1)S(C)(=O)=O", "activation": -0.688}
{"smiles": "O=C(Oc1ccc(Br)cc1C(=S)N1CCOCC1)c1cccc([N+](=O)[O-])c1", "activation": 0.418}
{"smiles": "Cc1ccc(NC(=S)NCCc2ccc(Cl)cc2)c(C)c1", "activation": -0.056}
{"smiles": "Nc1ccc(Nc2cc(O)c3ncccc3c2)cc1", "activation": -0.411}
{"smiles": "O=C(COc1ccccc1Cl)Nc1ccc(C(=O)c2ccc(C(=O)O)cc2)cc1", "activation": -0.148}
{"smiles": "CSc1nnc(C2CCCN(CC(=O)Nc3ccccc3N3CCOCC3)C2)n1C(C)C", "note": "(configuration not stated)", "activation": 0.413}
{"smiles": "O=C(NCc1ccccc1)C1CCCN(c2nc3ccsc3c(=O)s2)C1", "note": "(configuration not stated)", "activation": 0.0158}
{"smiles": "CCN(c1ccccc1)S(=O)(=O)c1ccc(C(=O)Nc2ccccc2OC)cc1", "activation": 0.146}
{"smiles": "CC(C(=O)N1CCOCC1)N1c2cccc3cccc(c23)S1(=O)=O", "note": "(configuration not stated)", "activation": -0.178}
{"smiles": "CCOC(=O)N/N=C1\\CC(C)S(=O)(=O)c2ccc(Cl)cc21", "note": "(configuration not stated)", "activation": 0.455}
{"smiles": "COc1ccc(OCC(=O)NCCc2ccc(S(N)(=O)=O)cc2)cc1", "activation": -0.147}
{"smiles": "Cc1cccc(N(C(=O)Cn2nnc(-c3ccc(C)o3)n2)C(C(=O)NC2CCCC2)c2ccncc2)c1", "note": "(configuration not stated)", "activation": -1.02}
{"smiles": "O=C(NCCc1ccc(C(F)(F)F)cc1)c1ccc2c(c1)OCO2", "activation": 0.112}
{"smiles": "Cc1nc2ccc(NC(=O)C3CCCCC3)cc2s1", "activation": -0.228}
{"smiles": "Cc1ccc(S(=O)(=O)N(C)CC(=O)NCCc2c[nH]c3ccccc23)cc1", "activation": -0.865}
{"smiles": "Cc1cc(C)c(C#N)c(SCC(=O)NN2CC(=O)N(c3ccccc3F)CC2=O)n1", "activation": -0.808}
{"smiles": "COc1ccc(NC(=O)C2CCC(CNS(=O)(=O)c3csc(C(N)=O)c3)CC2)cc1OC", "note": "(configuration not stated)", "activation": 0.217}
{"smiles": "CC(=O)n1c(C=Nc2ccccc2)c(O)c2ccccc21", "activation": 0.129}
{"smiles": "COc1cc(C2C3=C(CCCC3=O)OC3=C2C(=O)CCC3)ccc1OCC(=O)Nc1ccccc1", "activation": -0.63}
{"smiles": "CCOc1cc2[nH]c(=S)n(CCCN3CCCC3=O)c(=O)c2cc1OCC", "activation": -0.317}
{"smiles": "COc1ccc(S(=O)(=O)N(C)C[C@H]2Oc3ccc(NS(=O)(=O)c4cccs4)cc3CC(=O)N([C@H](C)CO)C[C@H]2C)cc1", "activation": 0.0688}
{"smiles": "CCC1SC(CC)C(=O)N(CC(=O)NC2CCCCC2)C1=O", "note": "(configuration not stated)", "activation": 0.0877}
{"smiles": "C=CCNC(=S)N/N=C/c1ccc(C)s1", "Potency": "5.62 µM (active)"}
{"smiles": "Cc1nn(-c2ccccc2)c2sc(C(=O)N(Cc3ccco3)C(C)C(=O)NC(C)(C)C)cc12", "note": "(configuration not stated)", "activation": -0.496}
{"smiles": "Cn1cc(CCC(=O)NC2CC2)c2ccccc21", "activation": -0.249}
{"smiles": "CCO[C@H]1OC(C(=O)N2CCCCCCC2)=C[C@@H](c2ccc(C(F)(F)F)cc2)[C@@H]1CCCO", "activation": -0.332}
{"smiles": "Cc1ccc(S(=O)(=O)NCCC(=O)NNC(=O)C2COc3ccccc3O2)cc1", "note": "(configuration not stated)", "activation": -0.347}
{"smiles": "CSCC[C@H](NC(=O)NC1CCCC1)C(=O)O", "activation": 0.222}
{"smiles": "Cn1c(SCC(=O)Nc2ccc(Cl)cc2)nc(O)cc1=O", "activation": -0.732}
{"smiles": "CCOC(=O)c1c(NC(=O)Cn2nc(C(F)(F)F)cc2C)sc2c1CCC2", "activation": -0.382}
{"smiles": "CC(C)CCNC(=O)CN(C(=O)Cn1nnc(-c2ccc(F)cc2)n1)C1CCCC1", "activation": -0.252}
{"smiles": "CCOCCCNC(=O)c1cn(CC(C)C)c(=O)c2c1c1ccccc1n2C", "activation": -0.285}
{"smiles": "CCCN1CCN(C(=O)Cn2ncc3ccccc32)CC1", "activation": -1.82}
{"smiles": "COc1ccc(CS(=O)/C(Cl)=C(/Cl)C(=O)Nc2ccc(OC)nc2)cc1", "note": "(configuration not stated)", "activation": -0.108}
{"smiles": "CC12C(=O)N(c3ccccc3)C(=O)C1C(c1ccccc1)N1CCCN12", "note": "(configuration not stated)", "activation": -0.468}
{"smiles": "NS(=O)(=O)c1cc2c(cc1Cl)NC(C(Cl)Cl)NS2(=O)=O", "note": "(configuration not stated)", "activation": -0.908}
{"smiles": "c1ccc(-c2cnc(CN3CCN(c4ccccc4)CC3)o2)cc1", "activation": -1.12}
{"smiles": "O=S(=O)(Cc1ccccc1)c1nc2ccccc2n1Cc1ccccn1", "activation": -0.237}
{"smiles": "CSc1nc2nc3c(c(=O)n2[nH]1)CCC3", "activation": 0.387}
{"smiles": "O=S(=O)(O)CCN1CCOCC1", "activation": -0.0424}
{"smiles": "CCn1ccnc1CN1CCCC(C(=O)c2ccc3c4c(cccc24)CC3)C1", "note": "(configuration not stated)", "activation": 7.21}
